Where “and” joins values, the source holds several entries; their conditions need not be identical. Equal entries are not always repeated. The whole screen tested about 5,500 compounds, of which about 2,000 (36%) were called active. Another 18% or so got no clear call; they are omitted. Rule as the data show it: active = normalized growth mostly below about 0.91 (no sharp cut-off); inconclusive = no clear call, values can overlap the other calls; inactive = mostly above about 0.92. The list shows a part of the results.
Experiment: chemical genetic growth profiling, strain panel (AID 1159580);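 also: tested at 20 µM; growth read once vehicle control cultures reached saturation at 30 °C; 1 = growth at the plate median or of vehicle wells; lower values mean less growth of the strain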
Conditions: S. cerevisiae deletion strains, growth OD

Measured: normalized growth

CC(=O)O[C@H]1CC[C@@]2(C)C(=CCC3C2CC[C@@]2(C)C3CC[C@@H]2C(C)CCCC(C)C)C1 (stereo partly drawn)
inactive: locus YAL021C, strain ccr4, hits give low values 1 | locus YAL026C, strain drs2, hits give low values 1 | locus YAL030W, strain snc1, hits give low values 0.985 | locus YBL061C, strain skt5, hits give low values 0.994 | locus YBR009C, strain hhf1, hits give low values 0.994 | locus YBR021W, strain FUR4, hits give low values 0.996 | locus YBR023C, strain chs3, hits give low values 0.998 | locus YBR171W, strain sec66, hits give low values 0.976 | locus YBR229C, strain ROT2, hits give low values 1.01 | locus YBR231C, strain swc5, hits give low values 0.988 | locus YBR279W, strain paf1, hits give low values 0.997 | locus YCL011C, strain gbp2, hits give low values 0.992 | locus YCL016C, strain dcc1, hits give low values 1.01 | locus YCL029C, strain bik1, hits give low values 1.02 | locus YCL061C, strain MRC1, hits give low values 0.988 | locus YCL069W, strain vba3, hits give low values 0.998 | locus YCR088W, strain abp1, hits give low values 0.988 | locus YDL005C, strain med2, hits give low values 0.981 | locus YDL035C, strain GPR1, hits give low values 1.03 | locus YDL040C, strain nat1, hits give low values 0.975 | locus YDL074C, strain BRE1, hits give low values 1.04 | locus YDL101C, strain DUN1, hits give low values 1.01 | locus YDL134C, strain PPH21, hits give low values 1.02 | locus YDL185W, strain tfp1, hits give low values 1.03 | locus YDL192W, strain arf1, hits give low values 1.05 | locus YDR001C, strain nth1, hits give low values 0.993 | locus YDR069C, strain doa4, hits give low values 0.987 | locus YDR101C, strain arx1, hits give low values 1.02 | locus YDR137W, strain rgp1, hits give low values 1.01 | locus YDR159W, strain sac3, hits give low values 0.993 | locus YDR162C, strain NBP2, hits give low values 1.02 | locus YDR195W, strain ref2 0.943 | locus YDR297W, strain sur2, hits give low values 0.99 | locus YDR318W, strain mcm21, hits give low values 1.03 | locus YDR334W, strain swr1, hits give low values 0.988 | locus YDR335W, strain msn5, hits give low values 1 | locus YDR388W, hits give low values 1.03 | locus YDR392W, strain spt3, hits give low values 0.958 | locus YDR502C, strain sam2, hits give low values 1.02 | locus YEL003W, strain gim4, hits give low values 0.988 | locus YEL037C, strain rad23, hits give low values 0.996 | locus YEL061C, strain CIN8 (second series), hits give low values 0.992 | locus YEL061C, strain CIN8, hits give low values 1.01 | locus YER015W, strain faa2, hits give low values 0.995 | locus YER016W, strain bim1, hits give low values 0.994 | locus YER110C, hits give low values 1.03 | locus YER111C, strain swi4, hits give low values 0.979 | locus YER155C, strain BEM2 (second series), hits give low values 0.97 | locus YER155C, strain BEM2, hits give low values 0.992 | locus YER167W, strain BCK2, hits give low values 1.02 | locus YFR010W, strain ubp6, hits give low values 0.986 | locus YGL078C, strain dbp3, hits give low values 1.02 | locus YGL086W, strain mad1, hits give low values 1.01 | locus YGL167C, strain pmr1, hits give low values 0.989 | locus YGL173C, strain kem1, hits give low values 0.99 | locus YGL227W, strain vid30, hits give low values 0.978 | locus YGL240W, strain doc1, hits give low values 0.969 | locus YGL248W, strain PDE1, hits give low values 1.02 | locus YGL253W, strain hxk2, hits give low values 0.995 | locus YGR078C, strain PAC10, hits give low values 1.03 | locus YGR135W, strain pre9, hits give low values 1.02 | locus YGR252W, strain gcn5, hits give low values 1.03 | locus YHR013C, strain ard1, hits give low values 0.997 | locus YHR027C, strain rpn1, hits give low values 0.997 | locus YHR030C, strain SLT2, hits give low values 1.01 and 0.967 | locus YHR079C, strain IRE1 (second series), hits give low values 1.02 | locus YHR079C, strain IRE1, hits give low values 0.974 | locus YHR094C, strain hxt1, hits give low values 1.01 | locus YHR129C, strain ARP1, hits give low values 1.02 | locus YHR142W, strain chs7, hits give low values 1.01 | locus YHR200W, strain rpn10, hits give low values 1.03 | locus YIL066C, strain RNR3, hits give low values 1.04 | locus YIL073C, strain SPO22, hits give low values 1.1 | locus YIL125W, strain kgd1, hits give low values 1.01 | locus YIR030C, strain dcg1, hits give low values 1.02 | locus YJL092W, strain hpr5, hits give low values 0.998 | locus YJL095W, strain BCK1 (second series), hits give low values 1.01 | locus YJL095W, strain BCK1, hits give low values 1.03 and 0.973 | locus YJL115W, strain asf1, hits give low values 1 | locus YJL129C, strain trk1, hits give low values 0.998 | locus YJL134W, strain LCB3, hits give low values 1.01 | locus YJL154C, strain vps35, hits give low values 1 | locus YJL164C, strain tpk1, hits give low values 1.01 | locus YJL166W, strain qcr8, hits give low values 0.993 | locus YJL168C, strain set2, hits give low values 1.02 | locus YJL187C, strain SWE1 (second series), hits give low values 1.02 | locus YJL187C, strain SWE1, hits give low values 0.997 | locus YJR043C, strain POL32, hits give low values 1.03
